Experimental findings from PubChem BioAssay AID430 (Sanford-Burnham Center for Chemical Genomics, 2006) are described below.

About 1,100 (1.7%) of roughly 63,000 compounds were called active. Cut-off read from the data, not from the text of the source: active = cytotoxicity above about 50%; inactive = the rest. Many of the other results were omitted from the sample, so actives are more common in it than they were. Entries with a potency or affinity are not part of this list.

This assay in a line: HPDE-C7 pancreatic duct cell viability loss – fluorescence, HTS (AID 430).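 Note: cells exposed to compound for 48 hours before viability readout; 0% = vehicle and 100% = reference cytotoxic drug.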 To be noted: HPDE-C7 pancreatic duct cells viability, at 10 µM, hits give high values.
As for `O=C(NC1CCS(=O)(=O)C1)c1ccccc1C(=O)c1ccccc1` (stereo not drawn), the cytotoxicity was -4.3% (inactive).
As to `CCSc1ncnc2c(C#N)c3n(c12)CCCCC3`, the cytotoxicity is -13.6% (inactive).
As to `OCCN1CCN(C(=S)c2ccc(Cl)cc2)CC1`, the cytotoxicity was -26% (inactive).
As to `COc1ccccc1-c1nn2c(-c3ccccc3Cl)nnc2s1`, the cytotoxicity was -14.1% (inactive).
On to `Cc1cc(N2CCN(C(=O)c3ccco3)CC2)n2nc(C)c(-c3ccccc3)c2n1`, for which the cytotoxicity was 7.9% (inactive).
As to `OC1CCCN(Cc2ccc3c(c2)Cc2ccccc2-3)C1` (stereo not drawn), the cytotoxicity is -0.6% (inactive).
As to `Cc1nn(C(C)(C)C)c(OC(=O)c2ccc3c(c2)OCO3)c1S(=O)(=O)c1ccccc1`, the cytotoxicity was 60.9% (active).
For the compound `O=C(CN(C(=O)CNC(=O)c1ccco1)c1ccc2c(c1)OCO2)NC1CCCCC1`, the cytotoxicity is -31.1% (inactive).
Regarding `O=C(c1ccc(COc2ccccc2Cl)o1)N1CCN(c2ccccc2)CC1`, the cytotoxicity was -4.6% (inactive).
In the case of `Cc1ccc2c(n1)sc1c(N)ncnc12`, the cytotoxicity is 9.8% (inactive).
To `Cc1c(NC(=O)c2ccc(Br)o2)c(=O)n(-c2ccccc2)n1C` belongs -3.4% (inactive).
`COc1ccc(CNC(=O)c2cnc3scc(C)n3c2=O)cc1`: the cytotoxicity was -6.4% (inactive).
As for `CCn1c2ccccc2c2nnc(SCCCn3c(=O)[nH]c4ccccc43)nc21`, the cytotoxicity is -2.7% (inactive).
As to `Cc1ccc2c(c1)NC(=O)C(CC(=O)N(C)Cc1ccccc1)O2` (stereo not drawn), the cytotoxicity was 1.5% (inactive).
For the compound `CS(=O)(=O)c1ccc2nc(NC(=O)Oc3ccccc3)sc2c1`, the cytotoxicity was 3.4% (inactive).
Take `CCNC(=O)N1C(=O)C2(OCCO2)c2ccccc21`: the cytotoxicity is -15.9% (inactive).
In the case of `COc1cc(-c2cc(C(=O)N3CCN(c4ccccn4)CC3)c3ccccc3n2)cc(OC)c1OC`, the cytotoxicity is 14.4% (inactive).
As for `COc1ccc(N2CCN(C(=O)c3cn(C)c(=O)c4c3c3ccccc3n4C)CC2)cc1`, the cytotoxicity is 10.1% (inactive).
Regarding `CCc1nc(SCC(=O)Nc2cc(C)on2)c2c(C)c(C)sc2n1`, the cytotoxicity was -1.6% (inactive).
In the case of `Cc1ccc(C2(C(F)(F)F)NC(=O)N3CCN=C3S2)cc1` (stereo not drawn), the cytotoxicity is 81.6% (active).
`CC(C)c1nc2sc3c(NCc4ccco4)ncnc3c2c2c1COC(C)(C)C2`: the cytotoxicity was -10.3% (inactive).
On to `CC(=O)N1CCN=C1SCc1ccc(Br)cc1`, for which the cytotoxicity is 1.6% (inactive).
Turning to `COc1ccc(Cc2nc(-c3cccs3)no2)cc1OC`, the cytotoxicity was 5.9% (inactive).
On to `COc1cc(C(=O)Nc2nc3ccccc3[nH]2)cc(OC)c1OC`, for which the cytotoxicity is -19.5% (inactive).
Turning to `Cc1nc2sc3c(c2c(=O)o1)CCC3`, the cytotoxicity is 4.8% (inactive).
Turning to `Oc1ccccc1-c1nnc(COc2ccc(Cl)cc2Cl)o1`, the cytotoxicity is 35.9% (inactive).
In the case of `O=C(NCc1ccc2c(c1)OCO2)c1cccc(Cl)c1` it was -4.3% (inactive).
With `COc1ccc(-c2coc3c(CN4CCCCC4)c(O)c(CN4CCCCC4)c(O)c3c2=O)cc1`, the cytotoxicity was 53.1% (active).
`CCN1CCN(c2ncc3c(n2)CC(c2cc(OC)c(OC)c(OC)c2)CC3=O)CC1` (stereo not drawn): the cytotoxicity was 58.9% (active).
On to `COc1cccc(-c2nc(=S)c3c(n2Cc2ccco2)CCCC3)c1`, for which the cytotoxicity is -22.8% (inactive).
Take `c1ccc(-c2oc3ncnc(NCCCN4CCOCC4)c3c2-c2ccccc2)cc1`: the cytotoxicity is 48.6% (inactive).
For `CCOC(=O)n1ccc(C(=O)Nc2ccccc2F)n1`, the cytotoxicity was -0.9% (inactive).
To `O=c1cc(CO)oc(C(Nc2ccccn2)c2ccccc2F)c1O` (stereo not drawn) belongs -3.3% (inactive); to `CC(C)CN(C#N)c1nc(N2CCOCC2)nc(N2CCOCC2)n1`, 6.3% (inactive).
On to `O=C1CCC(=O)N1OCCOc1ccc2c(c1)CCC2`, for which the cytotoxicity is -1.4% (inactive).
As to `CC(C)C[C@H](NC(=O)OC(C)(C)C)c1nnc(SCc2cccc(F)c2)o1`, the cytotoxicity was -12% (inactive).
For `CCCSc1nnc(NC(=O)Nc2ccc(F)cc2)s1`, the cytotoxicity is 69.6% (active).
Regarding `Cc1oc(-c2cccc(Cl)c2)nc1CN1CCC(C(=O)N2CCN(c3ccccn3)CC2)CC1`, the cytotoxicity is 15.5% (inactive).
`O=C(Nc1ccc2c(c1)OCO2)C(c1ccccc1)N1CCCCC1` (stereo not drawn): the cytotoxicity was -14% (inactive).
`CC(C)CCn1c(SCC(=O)OCn2nnc3ccccc3c2=O)nc2ccccc2c1=O`: the cytotoxicity is -1.3% (inactive).
To `Cc1nnc(C)n1/N=C/c1cc(Br)ccc1O` belongs -12.5% (inactive); to `O=C(NCc1ccc(Cl)c(Cl)c1)c1ccco1`, -4.6% (inactive).
Take `Cc1[nH]n2c(=O)cc(C(C)C)nc2c1-c1ccccc1`: the cytotoxicity is 12.7% (inactive).
On to `COc1ccccc1-c1nnc(NC(=O)c2ccc(S(=O)(=O)N(C)C)cc2)o1`, for which the cytotoxicity was -2.7% (inactive).
Consider `CC1(C)CC(=O)C2=C(C1)NC(SCC(=O)Nc1ccccc1)=C(C#N)C2c1ccco1` (stereo not drawn), for which the cytotoxicity is -16.1% (inactive).
Take `COc1ccc2c(c1)Sc1ccccc1N2CCN(C)C`: the cytotoxicity is 12.2% (inactive).
In the case of `Cc1ccnc(SCC(=O)O)n1`, the cytotoxicity was -31.8% (inactive).
Turning to `CN1/C(=C\C(=O)c2ccco2)C(C)(C)c2ccccc21`, the cytotoxicity is -14.9% (inactive).
In the case of `Cc1ccc2nc3ccc(N4CCN(C)CC4)nn3c(=O)c2c1`, the cytotoxicity was -2.8% (inactive).
With `Cn1c(SC2=CS(=O)(=O)c3ccccc32)nc2ccccc21`, the cytotoxicity is 49.6% (inactive).
To `CCOC(=O)c1[nH]c2ccc(F)cc2c1NC(=O)CN1CCN(C/C=C/c2ccccc2)CC1` belongs 64.9% (active); to `CCOC(=O)c1[nH]c(C)c(C(=O)Nc2cccc(Cl)c2C)c1C`, 43.9% (inactive).
Turning to `COc1ccc(-n2nc(C(=O)NCc3ccco3)c3c4ccccc4n(C)c3c2=O)cc1Cl`, the cytotoxicity was 2.9% (inactive).
Regarding `c1ccc(-n2nnnc2SCCCSc2nc3ccccc3s2)cc1`, the cytotoxicity was 5.8% (inactive).
As to `Cc1ccccc1Cn1ccc(NC(=O)c2cnn3c(C(F)(F)F)cc(-c4ccco4)nc23)n1`, the cytotoxicity was 37.2% (inactive).
In the case of `CCOCCCn1c(=S)[nH]c2cc(C(=O)NCCN(CC)CC)ccc2c1=O`, the cytotoxicity is 1.7% (inactive).
`CCc1[nH]nc2c1C(c1cccnc1)C(C#N)=C(N)O2` (stereo not drawn): the cytotoxicity was 4.9% (inactive).
As to `Cc1cc(C)nc(NC(=O)NS(=O)(=O)N2CCCCCC2)n1`, the cytotoxicity was -13.1% (inactive).
In the case of `CN(C)C(=O)COn1c(SCC(=O)N(C)C)nc2ccccc2c1=O` it was -6.6% (inactive); in that of `O=c1[nH]c2ccccc2n1CCCOc1ccccc1`, 5% (inactive).
Regarding `CC(NC(=O)Cc1ccsc1)c1ccc(S(N)(=O)=O)cc1` (stereo not drawn), the cytotoxicity was 5.5% (inactive).
In the case of `CC(C)OCCCN1C(=O)c2[nH]nc(-c3ccccc3O)c2C1c1cccc(Cl)c1` (stereo not drawn) it was -3.6% (inactive).
`CC(=O)c1sc(NC(=O)c2ccc(Cn3cc(Br)cn3)o2)nc1C`: the cytotoxicity was 3.3% (inactive).
As for `COc1ccc(C2CC(=O)c3cnc(NC(=O)c4cc(OC)cc(OC)c4)nc3C2)cc1` (stereo not drawn), the cytotoxicity was -16.4% (inactive).
As for `CC1=C(C(=O)N(C)C)C(c2ccc(Cl)c(Cl)c2)NC(=O)N1` (stereo not drawn), the cytotoxicity is -1.2% (inactive).
Turning to `CSc1nc2ccc(NS(=O)(=O)c3ccc(Cl)s3)cc2s1`, the cytotoxicity is 55.3% (active).
Turning to `COc1ccc(-n2nnnc2SCC(=O)c2cc3ccccc3o2)cc1`, the cytotoxicity was -1.1% (inactive).
Take `CCn1c2ccccc2c2cc(C3C(C#N)=C(N)OC4=C3C(=O)CC(C)(C)C4)ccc21` (stereo not drawn): the cytotoxicity was -26.8% (inactive).
Regarding `CC(C)CCOCC1CC2(CC(C)(c3csc(N)n3)OC2=O)C(=O)O1` (stereo not drawn), the cytotoxicity is -2.2% (inactive).
Turning to `CCn1c(=O)cc(OCC(=O)NCc2ccco2)c2ccccc21`, the cytotoxicity is 5.8% (inactive).
Consider `CC(C)(C)NS(=O)(=O)c1ccc2nc(NC(=O)Cc3cccs3)sc2c1`, for which the cytotoxicity is 68.7% (active).
Regarding `Nc1c(S(=O)(=O)c2ccccc2)c2nc3ccccc3nc2n1/N=C/c1ccco1`, the cytotoxicity is 69% (active).
With `CC1CCCN(S(=O)(=O)c2ccc(S(=O)(=O)N3CCCN(Cc4ccccc4)C3)cc2)C1` (stereo not drawn), the cytotoxicity was 3.7% (inactive).
As to `CCOC(=O)c1ccc(NC(=O)Cn2nnc3ccccc32)cc1`, the cytotoxicity was 3.7% (inactive).
For the compound `Cc1ccc2oc(-c3ccc(NC(=O)c4cccnc4)cc3)nc2c1`, the cytotoxicity is 51.4% (active).
Consider `CCOC(=O)N1CCN(S(=O)(=O)c2ccc(C(=O)Nc3ccc(F)cc3F)cc2)CC1`, for which the cytotoxicity is 58% (active).
For the compound `COc1ccc(NC(=O)C2CC(=O)NC(Nc3cccc(C)c3)=N2)cc1` (stereo not drawn), the cytotoxicity is 5.9% (inactive).
As for `COc1ccc(OCc2nc(N)nc(Nc3cccc(C)c3C)n2)cc1`, the cytotoxicity was -10.3% (inactive).
Take `COc1ccc(-c2noc(-c3ccccc3Cl)n2)cc1OC`: the cytotoxicity was 0.6% (inactive).
With `COc1ccccc1Cn1c(=O)c2ccccc2n2c(SCC(=O)N3CCCCC3)nnc12`, the cytotoxicity was -4.5% (inactive).
In the case of `COc1ccccc1NC(=O)Nn1cnnc1` it was -17.6% (inactive).
In the case of `CCOC(=O)c1cn(CC)c2cc(N3CCCCC3)c(F)cc2c1=O`, the cytotoxicity was 3.7% (inactive).
Regarding `CNC(=O)CCn1nc(-c2ccc(Cl)cc2)c2ccccc2c1=O`, the cytotoxicity was 10.8% (inactive).
To `Clc1ccc(C2=Nn3c(nnc3-c3n[nH]c4c3CCC4)SC2)cc1` belongs 46.1% (inactive); to `CN1/C(=C\C(=O)C(F)F)C(C)(C)c2ccccc21`, -24.8% (inactive).
For `CC1(C)Cc2c(c(N3CCCC3)nc3sc4c(N5CCN(CCO)CC5)ncnc4c23)CO1`, the cytotoxicity was 60.5% (active).
On to `Cc1ccc(S(=O)(=O)N2CCN(C(=O)C3CCCCC3)CC2)cc1`, for which the cytotoxicity was 7.7% (inactive).
Regarding `COc1cccc(C2=Nn3c(nnc3-c3ccccc3O)SC2)c1`, the cytotoxicity was -36.1% (inactive).
For the compound `CCc1ccc(C(=O)N2CCN(c3ccc(F)cc3)CC2)s1`, the cytotoxicity is -18.1% (inactive).
In the case of `Cc1nc(CNS(=O)(=O)c2ccc3c(c2)OCCO3)cs1` it was -11.4% (inactive); in that of `CS(=O)(=O)N(CC(=O)NCc1ccco1)Cc1ccc(Cl)cc1`, -9.3% (inactive); in that of `CCCc1nc2sc3c(c2c(=O)n1N)CCC3`, 3% (inactive).
With `Cn1c(N2CCCC2)nc2c1c(=O)n(Cc1ccc(Cl)cc1)c(=O)n2C`, the cytotoxicity is 1.7% (inactive).
Regarding `O=C(O)c1cccnc1Oc1ccccc1`, the cytotoxicity is -7% (inactive).
To `FC(F)C(F)(F)C(F)(F)C(F)(F)c1cc(-c2ccccc2)n[nH]1` belongs 83.3% (active); to `Cc1c(C(=O)O)c2cc(O)ccc2n1-c1ccccc1`, 4.3% (inactive); to `CCn1c(SCC(=O)N2CCN(c3ccc(Cl)cc3)CC2)nc2ccccc2c1=O`, 2.2% (inactive).
In the case of `CCc1nc2ccccc2n1CC(=O)N(C(C)CC)C1CCS(=O)(=O)C1` (stereo not drawn) it was -20.3% (inactive).
